The nature of experiment [1]: ATG_E_Box_CIS: Attagene CIS-FACTORIAL HepG2 Assay for human Enhancer Box (E-box) (AID 2282936). Particulars: HepG2 E-box cis-reporter transcription, actives raise or lower the signal. A digest of the protocol:
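Multiplexed CIS reporter system in transiently transfected HepG2 cells measures native transcription factor activity. Reporter RNA after 24 h exposure is profiled by RT-PCR-capillary electrophoresis.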

Experiment [2] can be described thus: ATG_M_61_CIS: Attagene CIS-FACTORIAL HepG2 Assay for M61 Transcription Factor (Internal Marker) (AID 2282937). Conditions: HepG2 Attagene CIS-FACTORIAL M61 internal marker reporter; actives raise or lower the signal. In a few lines: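 Human liver HepG2, transient MRTU transfection (cis promoter elements), 24 h compound. Total RNA → oligo(dT) RT → PCR → FAM label → HpaI → CE. Internal background marker; bidirectional fitting, DMSO = baseline.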

A short description of experiment [3]: ATG_EGR_CIS: Attagene CIS-FACTORIAL HepG2 Assay for human Early Growth Response 1 (EGR1) (AID 2282938). Particulars: HepG2 Attagene CIS-FACTORIAL EGR reporter mRNA; actives raise or lower the signal. A digest of the protocol:
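Transient transfection of human HepG2 with multiple cis-regulated reporter units, chemical exposure 24 h, total RNA isolated. Reverse transcription, PCR, fluorescent labelling and capillary electrophoresis quantify reporter transcripts; activity fitted bidirectionally against DMSO.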

Experiment [4] in a line: ATG_M_19_CIS: Attagene CIS-FACTORIAL HepG2 Assay for M19 Transcription Factor (Internal Marker) (AID 2282939). Conditions: HepG2 Attagene CIS-FACTORIAL M19 internal marker reporter; actives raise or lower the signal. A digest of the protocol: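 Following a 24 h exposure, RNA from transfected HepG2 cells was reverse-transcribed, PCR-amplified with reporter-specific primers, end-labelled with 6-FAM and HpaI-digested before capillary separation. Values represent gain or loss versus DMSO.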

A short description of experiment [5]: ATG_ERE_CIS: Attagene CIS-FACTORIAL HepG2 Assay for Estrogen Response Element (ERE) (AID 2282940). Conditions: HepG2 ERE cis-reporter, Attagene RNA transcript; actives raise or lower the signal. A digest of the protocol:
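HepG2, transient cis-reporter units, 24 h exposure. RNA isolated, oligo(dT) RT, reporter-specific PCR, FAM extension, HpaI cut, CE detection. Gain/loss-of-signal vs DMSO.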

Experiment [6] is described as follows: ATG_Ets_CIS: Attagene CIS-FACTORIAL HepG2 Assay for human Erythroblast Transformation Specific (ETS) (AID 2282941). Conditions: HepG2 ETS cis-reporter transcription, actives raise or lower the signal. A digest of the protocol:
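After transient cis-reporter transfection, HepG2 cells receive test chemical for 24 h. Reporter mRNA levels, measured by RT-PCR and capillary electrophoresis fluorescence, are analysed bidirectionally relative to the DMSO baseline.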

For experiment [7], the target named is Hepatocyte nuclear factor 3-beta (Homo sapiens) (UniProt Q9Y261). As to the kind of experiment: ATG_FoxA2_CIS: Attagene CIS-FACTORIAL HepG2 Assay for human Forkhead box A2 (FOXA2) (AID 2282942). Conditions: HepG2 cis-reporter transcription factor activity, 24 h; actives raise or lower the signal. In a few lines: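 Transient MRTU transfection of HepG2 liver cells; 24 h treatment; total RNA → oligo(dT) RT → PCR → FAM primer extension → HpaI cut → CE. Bidirectional fit vs DMSO.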

A short description of experiment [8]: ATG_FoxO_CIS: Attagene CIS-FACTORIAL HepG2 Assay for human Forkhead box O (FoxO) (AID 2282943). Conditions: HepG2 Attagene cis-reporter, FoxO element, mRNA; actives raise or lower the signal. A digest of the protocol:
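Values reflect reporter mRNA induction or loss in HepG2 cells 24 h post-dosing, fitted bidirectionally with DMSO as negative control and baseline. Detection used RT-PCR and fluorescence capillary electrophoresis.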

Experiment [9] is described as follows: ATG_GATA_CIS: Attagene CIS-FACTORIAL HepG2 Assay for human GATA Binding Protein (AID 2282944). Particulars: HepG2 GATA cis-element reporter, Attagene multiplex mRNA; actives raise or lower the signal. In a few lines: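 DMSO serves as negative control and baseline for bidirectional fitting of reporter mRNA changes. HepG2 cells bearing transiently transfected cis-promoter reporters were exposed 24 h; transcripts detected via RT-PCR and capillary electrophoresis.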

The nature of experiment [10]: ATG_GLI_CIS: Attagene CIS-FACTORIAL HepG2 Assay for human Zinc Finger Protein GLI1 (AID 2282945). Particulars: HepG2, Attagene cis-factorial reporter mRNA, GLI element; actives raise or lower the signal. A digest of the protocol: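 HepG2 cells transiently transfected with cis-promoter multiplexed reporter units report endogenous transcription factor activity. After 24 h chemical exposure, reporter mRNA was quantified by RT-PCR, 6-FAM labelling, HpaI digestion and capillary electrophoresis, with bidirectional fitting against DMSO.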

Experiment [11] can be described thus: ATG_ISRE_CIS: Attagene CIS-FACTORIAL HepG2 Assay for human Interferon Regulatory Factor 1 (IRF1) binding to an Interferon-Stimulated Response Element (ISRE) (AID 2282948). Conditions: HepG2 ISRE cis-reporter (Attagene), mRNA transcription readout; actives raise or lower the signal. A digest of the protocol:
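Quantitation relies on labelled RT-PCR fragments separated by capillary electrophoresis. Human HepG2 cells bearing cis-promoter reporter constructs were treated 24 h; DMSO served as baseline for bidirectional fitting.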

A short description of experiment [12]: ATG_M_06_CIS: Attagene CIS-FACTORIAL HepG2 Assay for M06 Transcription Factor (Internal Marker) (AID 2282950). Particulars: HepG2 Attagene CIS-FACTORIAL M06 internal marker reporter; actives raise or lower the signal. In a few lines: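 Fluorescence-labelled RT-PCR products from cis-promoter reporter units, cut with HpaI and resolved by capillary electrophoresis, give the signal. Cells are human HepG2, dosed for 24 h. Serves as background control, fitted relative to DMSO.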

For experiment [13], the target named is Hypoxia-inducible factor 1-alpha (Homo sapiens) (UniProt Q16665). As to the kind of experiment: ATG_HIF1a_CIS: Attagene CIS-FACTORIAL HepG2 Assay for human Hypoxia Inducible Factor 1 (HIF1A) (AID 2282951). Particulars: HepG2 Attagene cis-factorial HIF1a reporter transcription; actives raise or lower the signal. A digest of the protocol: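 Transient MRTU transfection of human HepG2 liver cells, 24 h compound treatment, then total RNA isolation, oligo(dT) reverse transcription, PCR amplification, fluorescent labelling and capillary electrophoresis of reporter fragments. Gain or loss relative to DMSO.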

The target of experiment [14] is Hepatocyte nuclear factor 6 (Homo sapiens) (UniProt Q9UBC0). Put plainly: ATG_HNF6_CIS: Attagene CIS-FACTORIAL HepG2 Assay for human Hepatocyte Nuclear Factor 6 (HNF6) (AID 2282952). Conditions: HepG2 Attagene cis-factorial HNF6 reporter transcription; actives raise or lower the signal. A digest of the protocol:
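HepG2, transient MRTU transfection (cis promoters); 24 h chemical exposure; total RNA → oligo(dT) RT → PCR → 6-FAM labelling → HpaI cut → CE; bidirectional fit vs DMSO.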

Experiment [15] is described as follows: ATG_MRE_CIS: Attagene CIS-FACTORIAL HepG2 Assay for human Metal Responsive Element (MRE) (AID 2282954). Particulars: HepG2 MRE cis-reporter transcription, Attagene multiplex; actives raise or lower the signal. A digest of the protocol: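 Step one: transfect HepG2 with cis-regulated reporter units. Step two: dose 24 h. Step three: isolate RNA, RT-PCR, 6-FAM label, HpaI digest, capillary electrophoresis. Fit bidirectionally to DMSO.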

A short description of experiment [16]: ATG_PBREM_CIS: Attagene CIS-FACTORIAL HepG2 Assay for human Phenobarbital-responsive Enhancer Module (PBREM) (AID 2282955). Conditions: HepG2 PBREM cis-reporter, Attagene multiplexed transcription; actives raise or lower the signal. A digest of the protocol: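 Endogenous transcription factors in human liver HepG2 cells drive a PBREM cis-element reporter, whose transcript level after 24 h treatment is quantified by RT-PCR with capillary electrophoresis; activity fitted in both directions against DMSO.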

A short description of experiment [17]: ATG_GRE_CIS: Attagene CIS-FACTORIAL HepG2 Assay for human Glucocorticoid Response Elements (GRE) (AID 2282947). Conditions: HepG2 GRE cis-reporter, Attagene multiplex mRNA; actives raise or lower the signal. In a few lines:
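Following 24 h chemical exposure of transiently transfected HepG2 cells, total RNA was reverse-transcribed and reporter cDNA amplified, fluorescently labelled and sized by capillary electrophoresis. Signal gain or loss was fitted relative to DMSO vehicle.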

A short description of experiment [18]: ATG_M_32_CIS: Attagene CIS-FACTORIAL HepG2 Assay for M32 Transcription Factor (Internal Marker) (AID 2282949).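 Further: background control marker of the multiplexed CIS panel rather than a real target.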 Conditions: HepG2 Attagene cis-factorial M32 reporter, mRNA; actives raise or lower the signal. In a few lines: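 Fluorescent capillary electrophoresis peaks of HpaI-digested, FAM-labelled RT-PCR reporter products give the signal. Source: transiently transfected human liver HepG2 cells, 24 h after chemical dosing; bidirectional fitting against DMSO.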

The target in experiment [19] is Heat shock factor protein 1 (Homo sapiens) (UniProt Q00613). Put plainly: ATG_HSE_CIS: Attagene CIS-FACTORIAL HepG2 Assay for human Heat Shock Transcription Factor 1 (HSE) (AID 2282953). Particulars: HepG2 HSE cis-reporter, Attagene RNA transcription; actives raise or lower the signal. In a few lines: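 After a 24 h incubation with test chemical, transfected HepG2 cells were harvested for RNA; reporter transcripts were measured by RT-PCR and capillary electrophoresis. Values reflect gain or loss of signal relative to DMSO.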

The target in experiment [20] is Bile acid receptor (Homo sapiens) (UniProt Q96RI1). As to the kind of experiment: ATG_IR1_CIS: Attagene CIS-FACTORIAL HepG2 Assay for human Nuclear Receptor Subfamily 1 Group H Member 4 (NR1H4), IR1 submotif (AID 2282946). Particulars: IR1 reporter transcription, actives raise or lower the signal. A digest of the protocol:
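Transient MRTU transfection, HepG2; 24 h dosing; RNA → RT-PCR → 6-FAM primer extension → HpaI digest → capillary electrophoresis fluorescence. Gain/loss of signal fitted relative to DMSO.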

Activity calls are given as the source filed them. How the source made its calls: active means hit-call score of the fitted dose curve at least 0.9, where 1 is the maximum; inactive means score below 0.9.

Outcome and AC50 data for 7 molecules are collected here from PubChem BioAssay (EPA / NIEHS).

Heat shock factor protein 1 (Homo sapiens), sequence (Q00613 whole entry, looked up): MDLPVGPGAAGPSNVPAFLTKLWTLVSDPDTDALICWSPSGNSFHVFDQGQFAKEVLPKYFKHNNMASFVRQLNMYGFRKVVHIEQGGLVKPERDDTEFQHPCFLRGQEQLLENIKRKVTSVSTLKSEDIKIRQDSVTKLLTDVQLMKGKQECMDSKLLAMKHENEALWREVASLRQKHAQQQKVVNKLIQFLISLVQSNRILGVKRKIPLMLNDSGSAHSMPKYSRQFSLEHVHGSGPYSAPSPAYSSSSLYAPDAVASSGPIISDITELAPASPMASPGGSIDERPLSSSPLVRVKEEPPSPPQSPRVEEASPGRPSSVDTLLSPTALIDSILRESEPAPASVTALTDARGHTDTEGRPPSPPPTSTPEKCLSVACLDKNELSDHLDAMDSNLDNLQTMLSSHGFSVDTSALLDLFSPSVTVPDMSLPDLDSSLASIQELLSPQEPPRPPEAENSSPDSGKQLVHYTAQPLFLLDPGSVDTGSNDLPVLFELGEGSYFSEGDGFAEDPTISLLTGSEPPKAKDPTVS
Hepatocyte nuclear factor 3-beta (Homo sapiens), sequence (Q9Y261 whole entry, looked up): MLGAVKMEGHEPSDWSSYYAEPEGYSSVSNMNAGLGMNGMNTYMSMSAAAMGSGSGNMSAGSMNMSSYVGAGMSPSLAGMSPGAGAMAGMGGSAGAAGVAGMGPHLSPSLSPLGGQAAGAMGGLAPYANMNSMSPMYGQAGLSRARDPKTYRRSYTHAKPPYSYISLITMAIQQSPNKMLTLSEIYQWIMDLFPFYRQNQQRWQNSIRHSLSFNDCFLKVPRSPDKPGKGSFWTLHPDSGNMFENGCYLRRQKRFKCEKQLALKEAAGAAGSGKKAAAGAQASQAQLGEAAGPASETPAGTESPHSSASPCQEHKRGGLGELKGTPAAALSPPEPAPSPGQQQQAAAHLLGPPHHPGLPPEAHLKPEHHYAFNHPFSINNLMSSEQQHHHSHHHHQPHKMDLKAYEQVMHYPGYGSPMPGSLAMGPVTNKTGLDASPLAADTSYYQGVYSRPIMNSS
Hypoxia-inducible factor 1-alpha (Homo sapiens), sequence (Q16665 whole entry, looked up, the tested form may be a part): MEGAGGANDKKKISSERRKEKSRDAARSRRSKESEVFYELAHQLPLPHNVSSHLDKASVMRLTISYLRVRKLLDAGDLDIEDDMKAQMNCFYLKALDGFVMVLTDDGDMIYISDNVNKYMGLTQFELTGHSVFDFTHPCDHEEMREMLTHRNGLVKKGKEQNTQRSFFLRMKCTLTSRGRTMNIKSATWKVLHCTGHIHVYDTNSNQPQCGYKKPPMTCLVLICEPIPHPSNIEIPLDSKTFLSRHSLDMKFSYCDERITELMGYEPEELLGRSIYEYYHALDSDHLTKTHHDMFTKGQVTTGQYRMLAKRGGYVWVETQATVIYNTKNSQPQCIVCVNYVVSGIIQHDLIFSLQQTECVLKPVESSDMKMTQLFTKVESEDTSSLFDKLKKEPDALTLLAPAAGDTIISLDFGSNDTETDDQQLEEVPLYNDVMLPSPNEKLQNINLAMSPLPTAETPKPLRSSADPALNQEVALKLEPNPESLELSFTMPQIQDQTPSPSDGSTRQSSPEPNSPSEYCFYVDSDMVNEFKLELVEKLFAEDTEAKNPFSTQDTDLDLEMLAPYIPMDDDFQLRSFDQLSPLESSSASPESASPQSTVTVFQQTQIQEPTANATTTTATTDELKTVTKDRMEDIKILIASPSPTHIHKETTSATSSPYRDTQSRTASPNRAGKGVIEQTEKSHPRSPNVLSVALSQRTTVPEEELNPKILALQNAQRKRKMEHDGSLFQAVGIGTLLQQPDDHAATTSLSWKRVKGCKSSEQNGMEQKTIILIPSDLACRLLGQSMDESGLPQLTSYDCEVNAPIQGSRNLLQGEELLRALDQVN
Hepatocyte nuclear factor 6 (Homo sapiens), sequence (Q9UBC0 whole entry, looked up): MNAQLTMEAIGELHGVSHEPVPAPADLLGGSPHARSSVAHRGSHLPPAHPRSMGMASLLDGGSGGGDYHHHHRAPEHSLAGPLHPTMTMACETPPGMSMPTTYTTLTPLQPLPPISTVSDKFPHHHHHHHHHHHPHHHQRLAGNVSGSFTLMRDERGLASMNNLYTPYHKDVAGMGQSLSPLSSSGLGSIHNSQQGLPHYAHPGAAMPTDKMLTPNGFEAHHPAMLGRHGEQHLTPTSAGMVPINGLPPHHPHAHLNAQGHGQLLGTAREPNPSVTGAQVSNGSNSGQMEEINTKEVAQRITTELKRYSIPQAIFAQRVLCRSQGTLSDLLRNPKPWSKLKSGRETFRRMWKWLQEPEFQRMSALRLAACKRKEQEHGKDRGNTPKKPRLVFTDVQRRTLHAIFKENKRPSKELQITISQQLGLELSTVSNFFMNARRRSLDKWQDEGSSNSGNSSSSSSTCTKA
Bile acid receptor (Homo sapiens), sequence (Q96RI1 whole entry, looked up): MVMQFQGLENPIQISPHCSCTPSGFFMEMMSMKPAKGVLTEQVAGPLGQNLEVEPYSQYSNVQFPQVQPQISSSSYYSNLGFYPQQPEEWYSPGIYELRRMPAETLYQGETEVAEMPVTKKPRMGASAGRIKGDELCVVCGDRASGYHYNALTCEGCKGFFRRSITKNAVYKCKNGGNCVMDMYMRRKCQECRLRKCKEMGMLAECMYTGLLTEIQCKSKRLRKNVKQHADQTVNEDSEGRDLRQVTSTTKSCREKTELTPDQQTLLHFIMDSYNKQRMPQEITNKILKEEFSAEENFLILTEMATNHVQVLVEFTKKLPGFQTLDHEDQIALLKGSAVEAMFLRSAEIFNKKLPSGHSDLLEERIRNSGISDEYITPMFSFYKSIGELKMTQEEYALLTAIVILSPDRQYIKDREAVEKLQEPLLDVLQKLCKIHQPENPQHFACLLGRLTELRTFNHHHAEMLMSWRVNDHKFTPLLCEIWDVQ

On to `CCN(CC#N)c1cccc(C)c1`, for which the result in experiment [1], in experiment [2], in experiment [3], in experiment [4], in experiment [5] and in experiment [6] was inactive. In addition, the outcome in [7], in [8], in experiment [9], in experiment [10], in experiment [11] and in experiment [12] was inactive. Also, the outcome in experiment [13], in [14], in experiment [15] and in experiment [16] was inactive.
Take `O=c1[nH]c(=O)c2[nH]c(=O)[nH]c2[nH]1`: the outcome in experiment [1], in [2], in experiment [3], in experiment [4], in experiment [5] and in [6] was inactive. The molecule was classed as inactive in [7], in experiment [8], in [9], in experiment [17], in experiment [11] and in [18]. For the same molecule, the call in experiment [12], in [13], in experiment [14], in experiment [19] and in [15] was inactive.
With `NC(=O)N=NC(N)=O`, the outcome in experiment [1], in experiment [2], in experiment [3], in experiment [4], in experiment [5] and in experiment [6] was inactive. Also, the molecule was classed as inactive in [7], in experiment [8], in experiment [9], in [20], in [17] and in experiment [11]. The molecule was classed as inactive in experiment [18], in [12], in [13], in experiment [14], in experiment [15] and in [16].
The term AC50 denotes the midpoint of the concentration-response curve, whichever way the signal moves. As for `O=Nc1ccc(O)cc1`, the outcome in experiment [1], in experiment [2], in experiment [3], in experiment [4], in experiment [6] and in experiment [7] was inactive. For the same molecule, the outcome in [8], in experiment [9], in experiment [20], in experiment [17], in experiment [11] and in experiment [18] was inactive. In addition, the outcome in [12], in experiment [13], in experiment [14], in [19], in [15] and in [16] was inactive. In experiment [5], the half-maximal activity concentration (AC50) is 56.4 µM (active).
As to `O=S(=O)(O)c1ccc2cc(O)c(S(=O)(=O)O)cc2c1`, the outcome in experiment [1], in experiment [2], in experiment [3], in [4], in experiment [5] and in [6] was inactive. In addition, the call in [7], in experiment [8], in experiment [9], in experiment [17], in experiment [18] and in experiment [12] was inactive. Further, the result in experiment [14], in experiment [19] and in [16] was inactive. Further, the concentration at half-maximal activity (AC50) in experiment [11] is 160 µM (active); in experiment [13], 171 µM (active); in [15], 169 µM (active).
Regarding `N#[N+]c1ccc2c(S(=O)(=O)[O-])cccc2c1O`, the result in [1], in experiment [2], in [3], in [4], in experiment [5] and in [6] was inactive. For the same molecule, the result in experiment [7], in experiment [8], in [9], in [10], in experiment [11] and in experiment [18] was inactive. Moreover, the outcome in [13], in experiment [14], in experiment [19], in experiment [15] and in [16] was inactive.
In the case of `CCCCCCCCCCCCCCCC[n+]1ccccc1`, the result in experiment [1], in [2], in [3], in [4], in [5] and in experiment [7] was inactive. For the same molecule, the molecule was classed as inactive in [8], in [9], in experiment [20], in experiment [17], in experiment [18] and in experiment [12]. For the same molecule, the outcome in experiment [13], in [14], in [19] and in experiment [15] was inactive. Also, the AC50 in experiment [6] was 9.08 µM (active); in experiment [11], 9.02 µM (active).
